Publication PMC5540273 (PLoS ONE, 2017)

Tests used:
Conditions in all cases: concentration: 1 μM, replicates: in singlicate; n = 1
CSF1R = test system: CSF1R
CSK = test system: CSK
CSNK1A1L = test system: CSNK1A1L
CSNK1A1 = test system: CSNK1A1
CSNK1D = test system: CSNK1D
CSNK1E = test system: CSNK1E
CSNK1G1 = test system: CSNK1G1
CSNK1G2 = test system: CSNK1G2
CSNK1G3 = test system: CSNK1G3
CSNK2A1 = test system: CSNK2A1
CSNK2A2 = test system: CSNK2A2
CTK = test system: T1, CTK
T1 construct: gene MATK

DAPK1 = test system: DAPK1
DAPK2 = test system: DAPK2
DAPK3 = test system: DAPK3
DCAMKL1 = test system: T2, DCAMKL1
T2 construct: gene DCLK1

DCAMKL2 = test system: T3, DCAMKL2
T3 construct: gene DCLK2

DCAMKL3 = test system: T4, DCAMKL3
T4 construct: gene DCLK3

DDR1 = test system: DDR1
DDR2 = test system: DDR2
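Further: KINOMEscan kinase panel screen.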

| SMILES | %Inh (CSF1R) [%] | %Inh (CSK) [%] | %Inh (CSNK1A1L) [%] | %Inh (CSNK1A1) [%] | %Inh (CSNK1D) [%] | %Inh (CSNK1E) [%] | %Inh (CSNK1G1) [%] | %Inh (CSNK1G2) [%] | %Inh (CSNK1G3) [%] | %Inh (CSNK2A1) [%] | %Inh (CSNK2A2) [%] | %Inh (CTK) [%] | %Inh (DAPK1) [%] | %Inh (DAPK2) [%] | %Inh (DAPK3) [%] | %Inh (DCAMKL1) [%] | %Inh (DCAMKL2) [%] | %Inh (DCAMKL3) [%] | %Inh (DDR1) [%] | %Inh (DDR2) [%] |
| --- | --- | --- | --- | --- | --- | --- | --- | --- | --- | --- | --- | --- | --- | --- | --- | --- | --- | --- | --- | --- |
| CCS(=O)c1ccc(-c2coc3ccc(-c4nnc(C)o4)cc23)cc1 (centres unmarked) | 0 | 19 | 0 | 1 | 0 | 0 | 0 | 0 | 0 | 21 | 31 | 0 | 14 | 0 | 0 | 36 | 0 | 0 | 0 | 16 |
| CCC(=O)c1c(-c2ccccc2)c2cc(Cl)ccc2c(=O)n1Cc1cc(S(C)(=O)=O)n(CC(N)=O)n1 | 0 | 4 | 0 | 0 | 0 | 0 | 0 | 0 | 0 | 0 | 4 | 0 | 0 | 0 | 6 | 24 | 2 | 0 | 0 | 0 |
| Nc1ncnc2c1ncn2-c1cccc(F)c1 [SKF-97560] | 20 | 0 | 0 | 16 | 26 | 0 | 0 | 13 | 0 | 28 | 0 | 22 | 0 | 0 | 8 | 0 | 11 | 0 | 18 | 30 |
| CCCNC(=O)Nc1ccc(Oc2ncnc3ccn(C)c23)cc1 | 29 | 0 | 7 | 10 | 9 | 0 | 2 | 11 | 0 | 0 | 33 | 35 | 10 | 0 | 0 | 35 | 0 | 0 | 0 | 8 |
| COc1ccc(Nc2nccc(N3CCC(NS(=O)(=O)c4ccc(NC(C)=O)cc4)C3)n2)cc1 (centres unmarked) [GSK1379729] | 1 | 0 | 13 | 32 | 17 | 25 | 6 | 18 | 28 | 15 | 18 | 0 | 0 | 0 | 6 | 10 | 0 | 53 | 13 | 26 |
| COc1cc2nccc(Nc3cccc(Oc4ccccc4)c3)c2cc1OC.Cl [GW284543] | 0 | 11 | 12 | 0 | 0 | 5 | 0 | 0 | 26 | 0 | 4 | 10 | 0 | 0 | 0 | 11 | 0 | 23 | 17 | 9 |
| COc1ccc(-c2cc3c(C)nc(N)nc3n([C@H]3CC[C@H](OCCO)CC3)c2=O)cn1 | 5 | 13 | 0 | 24 | 1 | 4 | 0 | 0 | 0 | 0 | 11 | 2 | 11 | 0 | 0 | 0 | 0 | 0 | 0 | 0 |
